Measured values published in PubChem BioAssay (Tox21).
Inconclusive results are not listed. Active and inactive are the calls of the source. Unless noted, calls come from the whole dose curve.

Legend:
[1] = Nuclear factor erythroid 2-related factor 2/antioxidant responsive element (Nrf2/ARE) small molecule agonists: qHTS cell viability counter screen in human keratinocytes (AID 1919968; active = well fitted curve in the direction sought with a large enough effect in the repeat runs; an effect the other way counts as inactive or inconclusive; note: nearly all actives have a fitted effect of over 55% in size)
In short: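 In human HaCaT keratinocytes stably expressing an ARE-driven luciferase, compound exposure lasted 23 h at 37 C under 5% CO2. Viable cells are quantified with a protease-based fluorogenic reagent (CellTiter-Fluor) read 1 h after addition.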

[2] = biological target: Gonadotropin-releasing hormone receptor (Homo sapiens) (UniProt P30968); experiment: Human gonadotropin-releasing hormone receptor (GnRHR) small molecule agonists, calcium flux assay in GnRHR-HEK293 cells (AID 1920063); note: nearly all actives have a fitted effect of over 35% in size
Sequence of Gonadotropin-releasing hormone receptor (Homo sapiens) (P30968 whole entry, looked up): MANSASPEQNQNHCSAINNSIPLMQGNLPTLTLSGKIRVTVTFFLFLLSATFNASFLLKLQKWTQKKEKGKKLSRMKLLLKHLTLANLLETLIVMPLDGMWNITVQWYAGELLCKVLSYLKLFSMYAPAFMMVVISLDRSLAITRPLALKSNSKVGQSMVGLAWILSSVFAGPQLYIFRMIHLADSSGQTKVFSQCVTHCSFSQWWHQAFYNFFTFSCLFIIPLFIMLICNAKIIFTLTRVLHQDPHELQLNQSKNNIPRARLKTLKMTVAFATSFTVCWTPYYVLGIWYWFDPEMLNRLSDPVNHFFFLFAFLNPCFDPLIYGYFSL
In short: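 Intracellular calcium rise is the read-out: engineered human GnRHR HEK293 cells, dye-loaded, are exposed to DMSO-dissolved compounds and fluorescence at Ex/Em 480/540 is tracked for 3 min.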

[3] = biological target: KiSS-1 receptor (Homo sapiens) (UniProt Q969F8); experiment: Human kisspeptin (KISS1R) small molecule agonists, calcium flux assay in KISS1R-HEK293 cells (AID 1920064; active = well fitted curve in the direction sought with a large enough effect in the repeat runs; an effect the other way counts as inactive or inconclusive)
Sequence of KiSS-1 receptor (Homo sapiens) (Q969F8 whole entry, looked up): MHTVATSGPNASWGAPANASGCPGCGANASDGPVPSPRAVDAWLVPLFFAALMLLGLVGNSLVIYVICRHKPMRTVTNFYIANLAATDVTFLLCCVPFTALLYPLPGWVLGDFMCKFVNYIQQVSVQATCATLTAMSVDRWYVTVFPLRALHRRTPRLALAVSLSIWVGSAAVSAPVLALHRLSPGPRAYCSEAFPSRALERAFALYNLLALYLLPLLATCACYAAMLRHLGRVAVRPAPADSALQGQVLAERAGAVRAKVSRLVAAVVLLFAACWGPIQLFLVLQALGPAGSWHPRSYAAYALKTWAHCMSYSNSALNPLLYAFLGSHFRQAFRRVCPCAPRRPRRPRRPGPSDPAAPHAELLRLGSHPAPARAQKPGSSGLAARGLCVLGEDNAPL
In short: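 Concentration-response testing used 15 concentrations in triplicate on human KISS1R-expressing HEK293 cells. Calcium-dependent fluorescence (Ex/Em 480/540) was followed kinetically for 3 min after compound transfer.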

[4] = G protein-coupled receptor (GPCR) small molecule agonists, calcium flux assay: HEK293 wild type cell line counter screen (AID 1920065)
In short: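 Fluorescence intensity signals activation. After overnight (18 h) culture and a 1 h calcium dye load at 37 C, compounds are added by pin tool and the plate read at 480/540 nm for 3 min in 1 s steps.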

[5] = p53 small molecule agonists, cell-based qHTS assay: qHTS cell viability counter screen (AID 1963581); note: nearly all actives have a fitted effect of over 45% in size
In short: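 Luminescence from CellTiter-Glo, reflecting ATP content, serves as the cytotoxicity measure; it is taken after the 2 h reporter substrate step in HCT-116 p53RE-bla cells dosed for 16 h at 37 C.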

[6] = biological target: 5-hydroxytryptamine receptor 2A (Homo sapiens) (UniProt P28223); experiment: 5-hydroxytryptamine receptor 2A (HTR2A) small molecule antagonists, cell-based qHTS assay (AID 1963586); note: nearly all actives have a fitted effect of over 45% in size
Sequence of 5-hydroxytryptamine receptor 2A (Homo sapiens) (P28223 whole entry, looked up): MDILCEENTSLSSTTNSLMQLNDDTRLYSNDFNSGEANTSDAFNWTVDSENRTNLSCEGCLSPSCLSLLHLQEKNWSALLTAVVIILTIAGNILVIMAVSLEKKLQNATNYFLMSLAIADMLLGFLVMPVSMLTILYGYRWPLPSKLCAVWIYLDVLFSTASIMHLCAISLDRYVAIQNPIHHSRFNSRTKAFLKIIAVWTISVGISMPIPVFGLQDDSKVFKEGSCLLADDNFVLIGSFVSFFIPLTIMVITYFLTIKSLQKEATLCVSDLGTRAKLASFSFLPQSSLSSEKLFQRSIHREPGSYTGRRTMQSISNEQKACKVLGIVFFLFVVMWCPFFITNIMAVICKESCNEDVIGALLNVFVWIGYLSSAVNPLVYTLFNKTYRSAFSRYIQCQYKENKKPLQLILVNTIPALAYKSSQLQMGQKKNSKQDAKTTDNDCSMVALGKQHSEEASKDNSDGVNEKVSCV
In short: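 CHO cells stably expressing human HTR2A were plated for 18 h at 37 C, then loaded with calcium dye for 1 h. Compounds were preincubated 5 min at room temperature before DOI (4 nM solution) was added. Kinetic fluorescence was read for 3 min.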

[7] = biological target: 5-hydroxytryptamine receptor 2A (Homo sapiens) (UniProt P28223); experiment: 5-hydroxytryptamine receptor 2A (HTR2A) small molecule agonists, cell-based qHTS assay (AID 1963587); note: nearly all actives have a fitted effect of over 30% in size
In short: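 Kinetic calcium-flux fluorescence (2 min, 1 sec intervals) after compound addition in agonist mode. HTR2A-CHO cells were cultured 18 h, then dye-loaded 1 h at 37 C.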

[8] = biological target: Muscarinic acetylcholine receptor M1 (Homo sapiens) (UniProt P11229); experiment: Cholinergic receptor muscarinic 1 (CHRM1) small molecule antagonists, cell-based qHTS assay (AID 1963588); note: nearly all actives have a fitted effect of over 40% in size
Sequence of Muscarinic acetylcholine receptor M1 (Homo sapiens) (P11229 whole entry, looked up): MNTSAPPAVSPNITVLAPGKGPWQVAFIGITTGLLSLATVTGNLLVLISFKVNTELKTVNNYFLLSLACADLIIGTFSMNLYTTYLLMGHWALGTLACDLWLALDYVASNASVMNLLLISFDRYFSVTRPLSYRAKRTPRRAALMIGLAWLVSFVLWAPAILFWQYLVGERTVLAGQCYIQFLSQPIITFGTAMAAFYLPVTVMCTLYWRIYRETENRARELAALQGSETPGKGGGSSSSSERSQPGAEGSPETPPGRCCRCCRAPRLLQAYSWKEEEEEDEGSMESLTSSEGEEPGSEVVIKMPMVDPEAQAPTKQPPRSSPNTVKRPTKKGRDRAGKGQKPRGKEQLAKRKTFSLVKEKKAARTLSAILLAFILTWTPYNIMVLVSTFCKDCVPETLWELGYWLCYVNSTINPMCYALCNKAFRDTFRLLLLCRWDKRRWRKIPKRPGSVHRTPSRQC
In short: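 Compounds were tested at 15 concentrations in three independent runs. Dye-loaded CHRM1-CHO cells were exposed 5 min at room temperature before stimulation by acetylcholine added at 50nM. Intracellular calcium was read kinetically on FDSS for 3 min.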

[9] = biological target: Muscarinic acetylcholine receptor M1 (Homo sapiens) (UniProt P11229); experiment: Cholinergic receptor muscarinic 1 (CHRM1) small molecule agonists, cell-based qHTS assay (AID 1963589); note: nearly all actives have a fitted effect of over 35% in size
In short: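 Fluorescent calcium dye reports M1 activation in stably transfected CHO cells. Compounds, 15 concentrations, added after 1 h dye loading at 37 C; kinetic reading at 1 sec intervals.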

[10] = cAMP Responsive Elements (CRE) small molecule agonists, cell-based qHTS assay (AID 1963590)
In short: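 Compound exposure lasted 3 h at 37 C/5% CO2 in CRE-bla HEK 293T cells grown in assay medium with 10% dialyzed FBS and 25 mM HEPES. Reporter signal came from LiveBLAzer B/G FRET substrate, 2 h, room temperature.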

[11] = biological target: Beta-2 adrenergic receptor (Homo sapiens) (UniProt P07550); experiment: Adrenergic beta2 receptor (ADRB2) small molecule antagonists, cell-based qHTS assay (AID 1963592); note: nearly all actives have a fitted effect of over 50% in size; note: potency is the fitted concentration of half-maximal effect
Sequence of Beta-2 adrenergic receptor (Homo sapiens) (P07550 whole entry, looked up): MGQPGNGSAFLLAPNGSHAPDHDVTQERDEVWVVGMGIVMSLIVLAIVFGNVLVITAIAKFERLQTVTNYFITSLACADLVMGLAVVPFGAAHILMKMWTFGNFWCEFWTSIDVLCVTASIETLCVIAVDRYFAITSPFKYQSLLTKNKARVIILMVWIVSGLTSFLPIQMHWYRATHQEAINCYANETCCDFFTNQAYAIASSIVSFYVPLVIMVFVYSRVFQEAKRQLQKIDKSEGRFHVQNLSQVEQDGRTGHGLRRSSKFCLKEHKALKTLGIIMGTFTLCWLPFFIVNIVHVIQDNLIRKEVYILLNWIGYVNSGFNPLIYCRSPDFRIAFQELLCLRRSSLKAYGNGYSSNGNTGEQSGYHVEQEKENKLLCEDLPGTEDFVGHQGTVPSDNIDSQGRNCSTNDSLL
In short: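 Assay format: CHO-ADRB2 cells, 18-20hr seeding at 37C/5% CO2, then compound plus 1nM isoproterenol agonist mix for 0.5hr RT. Homogeneous time-resolved fluorescence cAMP detection after 1hr, expressed as 665/615 nm ratio.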

[12] = biological target: D(2) dopamine receptor (Homo sapiens) (UniProt P14416); experiment: Dopamine D2 receptor (DRD2) small molecule agonists, cell-based qHTS assay (AID 1963594); note: nearly all actives have a fitted effect of over 35% in size
Sequence of D(2) dopamine receptor (Homo sapiens) (P14416 whole entry, looked up): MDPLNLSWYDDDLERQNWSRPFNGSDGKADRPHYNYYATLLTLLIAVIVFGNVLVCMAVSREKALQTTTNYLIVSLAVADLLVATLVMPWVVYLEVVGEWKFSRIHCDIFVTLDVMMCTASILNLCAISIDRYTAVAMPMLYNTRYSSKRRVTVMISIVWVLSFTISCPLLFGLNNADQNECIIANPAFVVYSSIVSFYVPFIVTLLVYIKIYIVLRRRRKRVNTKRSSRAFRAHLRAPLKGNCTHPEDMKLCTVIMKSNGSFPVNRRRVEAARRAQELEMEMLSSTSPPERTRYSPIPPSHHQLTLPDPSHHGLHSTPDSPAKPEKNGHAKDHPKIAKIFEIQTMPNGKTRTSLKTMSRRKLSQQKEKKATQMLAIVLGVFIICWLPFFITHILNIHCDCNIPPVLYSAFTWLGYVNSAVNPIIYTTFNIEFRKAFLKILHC
In short: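 cAMP accumulation in DRD2-HEK293 cells measured by HTRF after 1 h detection; compounds added 10 min before NKH477 (200nM […]) forskolin-analogue stimulation, 30 min at room temperature, with Ro20-1724 present at 0.1 mM final.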

[13] = biological target: D(2) dopamine receptor (Homo sapiens) (UniProt P14416); experiment: Dopamine D2 receptor (DRD2) small molecule antagonists, cell-based qHTS assay (AID 1963595; active = well fitted inhibition curve with a large enough effect in the signal ratio in the repeat runs, with a control signal flat; the % refers to the signal ratio; note: potency is the fitted concentration of half-maximal effect)
In short: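 In this cell-based antagonist screen, compounds act for 10 min at room temperature before a 30 min challenge with 12 nM quinpirole and 200 nM NKH477. cAMP is quantified by HTRF competition in DRD2-HEK293 cells containing 0.1 mM Ro20-1724.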

[14] = cAMP Responsive Elements (CRE) small molecule antagonists, cell-based qHTS assay (AID 1963591; active = well fitted inhibition curve with a large enough effect in the signal ratio in the repeat runs, not every such curve was filed as active; the % refers to the signal ratio)
In short: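 Stimulation used NKH477 at a final 0.25 uM for 3 h in compound-treated CRE-bla HEK293T cells, seeded 18 h beforehand. Reporter activity was measured with LiveBLAzer B/G FRET substrate after 2 h at room temperature.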

[15] = biological target: Beta-2 adrenergic receptor (Homo sapiens) (UniProt P07550); experiment: Adrenergic beta2 receptor (ADRB2) small molecule agonists, cell-based qHTS assay (AID 1963593);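 note: CHO cells stably overexpressing human ADRB2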
In short: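 CHO cells stably over-expressing ADRB2 were plated overnight at 37C, then dosed with compounds plus a stimulation mix containing 100uM IBMX and 25uM Ro-20-1724 for 0.5hr at room temperature. cAMP was measured by HTRF competition, 1hr.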

[16] = p53 small molecule agonists, cell-based qHTS assay with human liver microsomes (AID 1963577)
In short: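 p53RE-bla reporter cells were pre-incubated 5 h at 37 C, then treated with compounds plus human liver microsomes (0.5 mg/mL final) and NADPH (0.5 mg/mL final) for 16 h at 37 C. Beta-lactamase activity was read by LiveBLAzer fluorescence after 2 h at room temperature.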

[17] = p53 small molecule agonists, cell-based qHTS assay with human liver microsomes: qHTS cell viability counter screen (AID 1963579); note: nearly all actives have a fitted effect of over 45% in size
In short: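 p53RE-bla cells (4,000/well) were pre-incubated 5 h at 37 C, then given compounds in DMSO plus human liver microsomes (0.5 mg/mL final) and NADPH (0.5 mg/mL final) for 16 h at 37 C. Viability was read by CellTiter-Glo luminescence.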

[18] = p53 small molecule agonists, cell-based qHTS assay with rat liver microsomes: qHTS cell viability counter screen (AID 1963580); note: nearly all actives have a fitted effect of over 45% in size
In short: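 Rat liver microsome (0.5 mg/mL final) and NADPH (0.5 mg/mL final) co-incubation with compounds for 16 h at 37 C on HCT-116 p53RE-bla cells; cytotoxicity taken from intracellular ATP luminescence.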

[19] = p53 small molecule agonists, cell-based qHTS assay (AID 1963582; active = well fitted activation curve with a large enough effect in the signal ratio in the repeat runs, not every such curve was filed as active; the % refers to the signal ratio)
In short: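 After plating, p53RE-bla cells sat 5 h in the incubator; compounds or DMSO vehicle were pinned in; a 16 h incubation at 37 C followed; FRET substrate was added and, 2 h later at RT, fluorescence was measured.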

[20] = p53 small molecule agonists, cell-based qHTS assay with rat liver microsomes (AID 1963578)
In short: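 p53RE-bla cells were exposed to compounds together with rat liver microsomes (0.5 mg/mL final) and NADPH (0.5 mg/mL final) for 16 h at 37 C, then read by LiveBLAzer beta-lactamase fluorescence after 2 h at room temperature.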

Measured: Potency

CCOc1ccc2c(c1)C(C)CC(C)(C)N2 (stereo unspecified)
not listed: [14] | [15] | [16] | [17] | [18] | [19] | [20]
inactive: all other assays above

CN(C)CCC(c1ccc(Cl)cc1)c1ccccn1 (stereo unspecified)
inactive: [1] | [2] | [3] | [4] | [5] | [10] | [14] | [11] | [15] | [12] | [13]

C=C[Si](OCC)(OCC)OCC
not listed: [4] | [15] | [20]
inactive: all other assays above

CC(=O)OCC=C(C)C
not listed: [4] | [5] | [9] | [14]
inactive: all other assays above

CC(C)(Cc1c[nH]c2ccccc12)NCC(O)COc1ccccc1C#N (stereo unspecified)
active: [11] 6.7 nM
inactive: [1] | [2] | [3] | [4] | [18] | [9] | [10] | [14] | [12] | [13]

c1ccc(-c2nc3ccccc3[nH]2)cc1
not listed: [4] | [5] | [11] | [15] | [18]
inactive: all other assays above

C[C@H](CS)C(=O)N1CCC[C@H]1C(=O)O
not listed: [4] | [6] | [7] | [8] | [9] | [10] | [11]
inactive: all other assays above

CCOc1ccccc1OCCN[C@H](C)Cc1ccc(OC)c(S(N)(=O)=O)c1
active: [11] 8410 nM | [13] 1190 nM
not listed: [4] | [12] | [15] | [16] | [19] | [20]
inactive: all other assays above

CCCNCC(O)COc1ccccc1C(=O)CCc1ccccc1 (stereo unspecified)
inactive: [1] | [2] | [3] | [10] | [14] | [12] | [13]
active: [11] 841 nM

C=C[Si](OC(C)=O)(OC(C)=O)OC(C)=O
not listed: [4] | [9] | [13] | [16] | [17] | [18]
inactive: all other assays above

O=C(NO)C1(NS(=O)(=O)c2ccc(Oc3ccc(F)cc3)cc2)CCOCC1
not listed: [4] | [15] | [16] | [19] | [20]
inactive: all other assays above

O=C1CCCC(=O)O1
not listed: [4] | [12] | [14] | [15]
inactive: all other assays above

CO
not listed: [4] | [8]
inactive: all other assays above
